Laboratory results published in PubChem BioAssay (Tox21).
Inconclusive results are not listed. Activity calls are given as the source filed them. Unless noted, the call rests on the fitted dose curve; in most records, active means well fitted curve in the direction sought with a large enough effect in the repeat runs; inconclusive means weak or mixed curves; inactive means no such curve, though single readings can be large; an effect the other way counts as inactive or inconclusive.

Legend:
[1] = A CellTox Green Cytotoxicity Assay to monitor cytotoxicity in HEK293 cells - 32 hour (AID 1224881); further: nearly all actives have a fitted effect of over 40% in size
Outline: (§1)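 HEK293 cells premixed with CellTox Green dye were seeded at 600 cells/well and left 5 h at 37 C/5% CO2 before pin transfer of 23 nL compound in DMSO. Fluorescence from dye bound to dead-cell DNA was read during 40 h treatment.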

[2] = A CellTox Green Cytotoxicity Assay to monitor cytotoxicity in HepG2 cells - 0 hour (AID 1224882); further: nearly all actives have a fitted effect of over 35% in size
Outline: (§2)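 HepG2 cells were seeded together with the CellTox Green dye at 600 cells/well, left 5 h at 37 C/5% CO2, then given compounds in DMSO. Fluorescence from dye bound to dead-cell DNA was read repeatedly over 40 h of treatment at 37 C.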

[3] = A CellTox Green Cytotoxicity Assay to monitor cytotoxicity in HepG2 cells - 32 hour (AID 1224883); further: nearly all actives have a fitted effect of over 50% in size
Outline: as §2

[4] = A CellTox Green Cytotoxicity Assay to monitor cytotoxicity in HEK293 cells - 8 hour (AID 1224884); further: nearly all actives have a fitted effect of over 35% in size
Outline: as §1

[5] = qHTS RealTime-Glo MT Cell Viability Assay in HepG2 cells - 16 hour (AID 1224885); further: nearly all actives have a fitted effect of over 50% in size
Outline: (§3)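 Real-time, nonlytic viability: 600 HepG2 cells/well mixed with NanoLuc enzyme plus prosubstrate; 5 h settle, compound (DMSO) added by pintool; luminescence monitored over 40 h at 37 C.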

[6] = qHTS RealTime-Glo MT Cell Viability Assay in HEK293 cells - 8 hour (AID 1224887); further: top concentration of the series differs between compounds; nearly all actives have a fitted effect of over 50% in size
Outline: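 HEK293 cells mixed with RealTime-Glo reagents (NanoLuc plus cell-permeant prosubstrate) at 600 cells/well, preincubated 5 h at 37 C/5% CO2, then given 23 nL compound in DMSO. Nonlytic luminescence from viable cells was read at 0, 8, 16, 24, 32 and 40 h.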

[7] = A CellTox Green Cytotoxicity Assay to monitor cytotoxicity in HEK293 cells - 16 hour (AID 1224888); further: nearly all actives have a fitted effect of over 35% in size
Outline: as §1

[8] = qHTS RealTime-Glo MT Cell Viability Assay in HepG2 cells - 0 hour (AID 1224889); further: nearly all actives have a fitted effect of over 50% in size
Outline: as §3

[9] = A CellTox Green Cytotoxicity Assay to monitor cytotoxicity in HepG2 cells - 8 hour (AID 1224890); further: nearly all actives have a fitted effect of over 45% in size
Outline: as §2

[10] = qHTS assay to identify small molecule antagonists of the estrogen receptor alpha (ER-alpha) signaling pathway using the BG1 cell line in the presence of 0.1 nM 17-beta-estradiol - cell viability counter screen (AID 1259241); further: nearly all actives have a fitted effect of over 40% in size
Outline: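 VM7Luc4E2 cells (endogenous full-length ER-alpha, 4xERE-luciferase), cultured 5 days in charcoal-stripped serum, exposed to compounds with 0.1 nM 17beta-estradiol (final) for 22 hr at 37C. Viability read in same wells as live-cell protease fluorescence after 30 min.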

[11] = qHTS assay to identify small molecule antagonists of the androgen receptor (AR) signaling pathway using the MDA cell line in the presence of 0.5 nM R1881 - cell viability counter screen (AID 1259242); further: nearly all actives have a fitted effect of over 45% in size
Outline: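 MDA-kb2 cells (human breast carcinoma, stably carrying MMTV-luciferase reporter) were exposed to compounds with 0.5 nM R1881 (final) for 16 hr at 37C, 0% CO2; viability then read as live-cell protease fluorescence (CellTiter-Fluor, 30 min) in the same wells.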

[12] = target: Estrogen receptor (Homo sapiens) (UniProt P03372); assay: qHTS assay to identify small molecule antagonists of the estrogen receptor alpha (ER-alpha) signaling pathway using the BG1 cell line in the presence of 0.1 nM 17-beta-estradiol (AID 1259244); further: nearly all actives have a fitted effect of over 50% in size
Sequence of Estrogen receptor (Homo sapiens) (P03372 whole entry, looked up): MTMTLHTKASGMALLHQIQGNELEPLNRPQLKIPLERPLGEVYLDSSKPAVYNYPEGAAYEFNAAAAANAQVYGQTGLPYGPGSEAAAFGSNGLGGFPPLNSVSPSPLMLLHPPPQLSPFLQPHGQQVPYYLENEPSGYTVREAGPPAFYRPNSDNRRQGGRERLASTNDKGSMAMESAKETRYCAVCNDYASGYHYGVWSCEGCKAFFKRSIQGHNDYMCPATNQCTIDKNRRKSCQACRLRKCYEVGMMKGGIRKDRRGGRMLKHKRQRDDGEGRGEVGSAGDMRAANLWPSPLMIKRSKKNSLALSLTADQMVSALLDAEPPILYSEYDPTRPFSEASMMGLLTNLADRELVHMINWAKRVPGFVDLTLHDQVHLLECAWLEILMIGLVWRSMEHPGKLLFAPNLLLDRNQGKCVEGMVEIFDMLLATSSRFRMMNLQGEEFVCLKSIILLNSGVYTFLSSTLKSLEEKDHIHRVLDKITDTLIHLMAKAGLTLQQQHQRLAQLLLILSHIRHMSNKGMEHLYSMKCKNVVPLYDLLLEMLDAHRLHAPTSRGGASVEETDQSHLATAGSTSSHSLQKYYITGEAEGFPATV
Outline: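 VM7Luc4E2 cells (endogenous full-length ER-alpha, stable 4xERE-luciferase) were grown 5 days in phenol red-free medium with charcoal-stripped FBS, then exposed 22 h at 37C to compounds plus 0.1 nM (final) 17beta-estradiol; ONE-Glo luminescence read-out.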

[13] = qHTS assay to identify small molecule HDAC inhibitors - cell viability counter screen (AID 1259365)
Outline: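 Wild-type HCT-116 cells, 1,500/well, cultured overnight, then compound-treated 2 h at 37 C. Viability measured as ATP luminescence with CellTiter-Glo after 30 min at room temperature.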

[14] = qHTS assay to identify small molecule agonists of the sonic hedgehog signaling (Shh) pathway - cell viability counter screen (AID 1259366); further: nearly all actives have a fitted effect of over 50% in size
Outline: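 NIH/3T3-derived Gli1-Luc reporter cells, 2,000 per well, received compound after 4 h and were treated about 23 h at 37C. Viability measured in the same wells by CellTiter-Fluor fluorescence after 1 h.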

[15] = qHTS assay to identify small molecule antagonists of the sonic hedgehog signaling (Shh) pathway - cell viability counter screen (AID 1259367); further: nearly all actives have a fitted effect of over 55% in size
Outline: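 After a 4 hr settling period, 3T3 Gli1-Luc cells were treated with DMSO-dissolved chemicals and conditioned medium, kept 24 hr at 37C in 5% CO2, and assayed for viability by CellTiter-Fluor fluorescence following 1 hr reagent incubation.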

[16] = qHTS assay to identify small molecule agonists of the sonic hedgehog signaling (Shh) pathway (AID 1259368; calls by dose curve; further: series mostly up to about 92 µM; nearly all actives have a fitted effect of over 15% in size)
Outline: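 NIH/3T3-derived 3T3Gli1-Luc cells carrying a stably integrated Gli1 response element–firefly luciferase reporter were plated, left 4 hr at 37 C, then given compounds in DMSO for 24 hr. Luminescence was read 30 min after adding luciferase reagent.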

[17] = qHTS assay to identify small molecule HDAC inhibitors (AID 1259364); further: top concentration of the series differs between compounds; nearly all actives have a fitted effect of over 45% in size
Outline: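 Wild-type HCT-116 cells were plated overnight, exposed to compounds for 2 h at 37 °C, then given HDAC-Glo class I/II luminogenic reagent for 30 min at room temperature before luminescence was read.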

[18] = qHTS assay to identify small molecule phospholipidosis (PLD) inducers (AID 1259344; active means well fitted curve in the direction sought with a large enough effect; an effect the other way counts as inactive or inconclusive)
Outline: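 HepG2 cells grown on collagen I take up LipidTOX Red while exposed to compound for 24 h; after fixation they are imaged at 20x and pit metrics are extracted.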

[19] = qHTS RealTime-Glo MT Cell Viability Assay in HEK293 cells - 24 hour (AID 1224886)
Outline: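 Cells + reagent dispensed (600 cells/well, HEK293) → 5 h at 37 C/5% CO2 → 23 nL compound in DMSO pinned → 40 h at 37 C → luminescence read at 0, 8, 16, 24, 32, 40 h.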

[20] = target: Androgen receptor (Homo sapiens) (UniProt P10275); assay: qHTS assay to identify small molecule antagonists of the androgen receptor (AR) signaling pathway using the MDA cell line in the presence of 0.5 nM R1881 (AID 1259243); further: nearly all actives have a fitted effect of over 50% in size
Sequence of Androgen receptor (Homo sapiens) (P10275 whole entry, looked up): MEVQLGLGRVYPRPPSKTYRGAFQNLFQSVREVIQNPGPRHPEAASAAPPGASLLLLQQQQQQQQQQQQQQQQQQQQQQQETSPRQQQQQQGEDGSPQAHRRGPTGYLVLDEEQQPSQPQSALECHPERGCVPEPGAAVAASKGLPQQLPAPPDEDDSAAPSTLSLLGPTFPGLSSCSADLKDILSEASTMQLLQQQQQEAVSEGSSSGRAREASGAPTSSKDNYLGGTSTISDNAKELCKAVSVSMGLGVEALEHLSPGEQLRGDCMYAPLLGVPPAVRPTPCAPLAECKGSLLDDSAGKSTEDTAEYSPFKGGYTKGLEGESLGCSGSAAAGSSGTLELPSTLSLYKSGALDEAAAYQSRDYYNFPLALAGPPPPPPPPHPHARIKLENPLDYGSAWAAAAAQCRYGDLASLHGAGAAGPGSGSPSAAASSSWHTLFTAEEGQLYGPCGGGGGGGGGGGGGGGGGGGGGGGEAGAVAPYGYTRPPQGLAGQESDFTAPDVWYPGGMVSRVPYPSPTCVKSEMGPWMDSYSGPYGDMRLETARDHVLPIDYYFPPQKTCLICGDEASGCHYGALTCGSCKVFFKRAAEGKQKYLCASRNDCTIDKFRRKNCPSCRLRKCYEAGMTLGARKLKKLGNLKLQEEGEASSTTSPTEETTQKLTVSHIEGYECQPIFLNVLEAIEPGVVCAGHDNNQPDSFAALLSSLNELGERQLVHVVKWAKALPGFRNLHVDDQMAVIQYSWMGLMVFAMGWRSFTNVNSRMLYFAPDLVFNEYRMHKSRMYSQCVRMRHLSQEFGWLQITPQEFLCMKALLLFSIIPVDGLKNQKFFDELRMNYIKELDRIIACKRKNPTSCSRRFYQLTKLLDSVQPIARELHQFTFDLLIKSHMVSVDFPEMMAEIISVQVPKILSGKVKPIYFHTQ
Outline: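 MDA-kb2 human breast carcinoma cells carrying an MMTV-luciferase reporter (AR- and GR-responsive) were plated, rested 5 hr at 37C, dosed with compounds, then stimulated with 0.5 nM R1881 (final) for 16 hr; luminescence was read after ONE-Glo.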

Measured: Potency

C[N+](=O)[O-]
not listed: [17] | [18] | [19] | [20]
inactive: all other assays above

ClCCOCOCCCl
not listed: [8] | [12] | [15] | [18] | [19] | [20]
inactive: all other assays above

CN(C)CCc1ccc(O)cc1
not listed: [12] | [13] | [19] | [20]
inactive: all other assays above

N#CCBr
not listed: [7] | [9] | [13] | [16] | [18] | [20]
inactive: all other assays above

Cc1ncc(CNC(=O)N(CCCl)N=O)c(N)n1
not listed: [7] | [20]
inactive: all other assays above

COCC(=O)N(c1c(C)cccc1C)N1CCOC1=O
not listed: [7] | [12] | [15] | [17] | [18] | [20]
inactive: all other assays above

N#Cc1c(Cl)cccc1Cl
not listed: [7] | [16] | [17] | [18] | [19] | [20]
inactive: all other assays above

C[N+](C)=CCl
not listed: [5] | [7] | [18] | [20]
inactive: all other assays above

COc1cc(OC)nc(Sc2cccc(Cl)c2C(=O)O)n1
not listed: [5] | [7] | [12] | [15] | [18] | [20]
inactive: all other assays above

Clc1ccccc1N1CCNCC1
not listed: [5] | [12] | [18]
inactive: all other assays above

COc1cc(OC)nc(NC(=O)NS(=O)(=O)c2ncccc2C(=O)N(C)C)n1
not listed: [5] | [14] | [18] | [20]
inactive: all other assays above

CCC1(c2ccccc2)C(=O)NC(=O)NC1=O
not listed: [5] | [9] | [12] | [14] | [20]
inactive: all other assays above

Cc1nnc2n1-c1sc(CCC(=O)N3CCOCC3)cc1C(c1ccccc1Cl)=NC2
inactive: [1] | [2] | [3] | [4] | [5] | [6] | [8] | [10] | [18] | [17]

CC(C1CC1)C(O)(Cn1cncn1)c1ccc(Cl)cc1 (configuration not stated)
not listed: [7] | [11] | [12] | [16] | [18] | [19] | [20]
inactive: all other assays above
